From the supplement of paper PMC12067926
Unmarked numbers belong to inactive results.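 Rule for the calls: active = growth AUC significantly below the DMSO wells by Dunnett test; inactive = the rest.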

These molecules were tested on Carnobacterium 1 (Carnobacterium gallinarum) (assay: relative growth (AUC of 72 h growth curve relative to DMSO control, dAUC) (ratio); higher = more growth (less inhibition), active = hit call of the paper). Conditions: 20 µM.
Procedure: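 Environmental bacterial isolates (Iceland stream sediment and Silwood Park soil) and whole stream-sediment communities were grown in LB from a 1:100 dilution with each pesticide at 20 µM (1% DMSO). A600 was read hourly for 72 h and the area under a spline-fitted growth curve (AUC) was computed. dAUC is the mean AUC of 3 biological replicates divided by the mean AUC of the DMSO controls. Significance was tested by Dunnett's test against the DMSO control.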

In order of rising relative growth:
1. COP(=S)(OC)Oc1nc(Cl)c(Cl)cc1Cl  0.447
2. COP(N)(=O)SC (stereo not given)  0.69
3. N#CC(CCc1ccc(Cl)cc1)(Cn1cncn1)c1ccccc1 (stereo not given)  0.805
4. CCC(CC)Nc1c([N+](=O)[O-])cc(C)c(C)c1[N+](=O)[O-]  0.819
5. COc1ccc(-c2ccccc2)cc1NNC(=O)OC(C)C  0.828
6. COCc1cnc(C2=NC(C)(C(C)C)C(=O)N2)c(C(=O)O)c1 (stereo not given)  0.837
7. COCC(C)N(C(=O)CCl)c1c(C)csc1C (stereo not given)  0.859
8. CCCCc1c(C)nc(NCC)nc1OS(=O)(=O)N(C)C  0.861
9. CC1(C)C(C=C(Cl)Cl)C1C(=O)OC(C#N)c1ccc(F)c(Oc2ccccc2)c1 (stereo not given)  0.865
10. CCC(=O)Nc1ccc(Cl)c(Cl)c1  0.897
11. CS(=O)(=O)NC(=O)c1cc(Oc2ccc(C(F)(F)F)cc2Cl)ccc1[N+](=O)[O-]  0.908
12. Cc1cc(C2CC2)nc(Nc2ccccc2)n1  0.909
13. CN/C(=N\[N+](=O)[O-])NCc1cnc(Cl)s1  0.918
14. O=C(O)c1nc(Cl)ccc1Cl  0.925
15. CC[C@H]1CCC[C@H](O[C@H]2CC[C@H](N(C)C)[C@@H](C)O2)[C@@H](C)C(=O)C2=C[C@@H]3[C@@H](C=C(C)[C@@H]4C[C@@H](O[C@@H]5O[C@@H](C)[C@H](OC)[C@@H](OC)[C@H]5OC)C[C@@H]34)[C@@H]2CC(=O)O1.CC[C@H]1CCC[C@H](O[C@H]2CC[C@H](N(C)C)[C@@H](C)O2)[C@@H](C)C(=O)C2=C[C@H]3[C@@H]4C[C@H](O[C@@H]5O[C@@H](C)[C@H](OC)[C@@H](OC)[C@H]5OC)C[C@H]4C=C[C@H]3C2CC(=O)O1  0.952
16. COP(=O)(OC)OC=C(Cl)Cl  0.961
17. CCNC(=O)NC(=O)/C(C#N)=N/OC  0.965
18. CC(C)N(C(=O)COc1nnc(C(F)(F)F)s1)c1ccc(F)cc1  1.04
19. CCCN(CCC)C(=O)SCc1ccccc1  1.04
20. COP(=S)(OC)SCN1C(=O)c2ccccc2C1=O  1.04
21. C[N+](C)(C)CCCl  1.05
22. CCN(CC)c1nc(C)cc(OP(=S)(OC)OC)n1  1.07
23. CCCN(CCOc1c(Cl)cc(Cl)cc1Cl)C(=O)n1ccnc1  1.08
24. CCOP(=S)(OCC)Oc1nc(Cl)c(Cl)cc1Cl  1.1
25. Clc1ccc(C(c2ccc(Cl)cc2)C(Cl)(Cl)Cl)cc1  1.1
26. Cc1cc(C)nc(Nc2ccccc2)n1  1.1
27. COC(=O)Nc1nc2ccccc2[nH]1  1.1
28. COCC(=O)N(c1c(C)cccc1C)[C@H](C)C(=O)OC  1.12
29. O=C(O)CNCP(=O)(O)O  1.13
30. CCOC(=O)OC1=C(c2cc(C)ccc2C)C(=O)N[C@]12CC[C@@H](OC)CC2  1.17
31. C#CCOc1ccc(CCNC(=O)C(OCC#C)c2ccc(Cl)cc2)cc1OC (stereo not given)  1.18
32. CCc1nn(C)c(C(=O)NCc2ccc(Oc3ccc(C)cc3)cc2)c1Cl  1.19
33. CC1COC(Cn2cncn2)(c2ccc(Oc3ccc(Cl)cc3)cc2Cl)O1 (stereo not given)  1.19
34. CC(C)N(C)S(=O)(=O)NC(=O)c1cc(-n2c(=O)cc(C(F)(F)F)n(C)c2=O)c(F)cc1Cl  1.22
35. O=[N+]([O-])/N=C1\NCCN1Cc1ccc(Cl)nc1  1.26
36. C/C(=N\C#N)N(C)Cc1ccc(Cl)nc1  1.32
37. CSc1nnc(C(C)(C)C)c(=O)n1N  1.38
38. CN/C(=N/CC1CCOC1)N[N+](=O)[O-] (stereo not given)  1.46
39. CC1(C)[C@H](C(=O)O[C@H](C#N)c2cccc(Oc3ccccc3)c2)[C@@H]1C=C(Br)Br  1.47

For `Oc1ccc(Cl)cc1Cc1cc(Cl)ccc1O`, the relative growth was 0.00911 (active).
